The source made the active and inactive calls.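 The calls were made as follows: active = cell survival after UV exposure 2 SD above solvent-only control wells at 10 µM, confirmed on one or two repeats; inactive = the rest.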
Test: cell survival after pyrene fatty acid photosensitization – ZR-82 cells, Analyticon library, screen 2, phospholipid biosynthesis inhibitor project, primary screen (AID 1347383);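 also: survival reflects blocked phospholipid synthesis cutting uptake of the phototoxic fatty acid; compound and fatty acid exposure 3 h then viability read next day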
Details: ZR-82 CHO cells, pyrene-fatty acid UV killing, CellTiter Blue; at 10 µM; peroxisome-deficient CHO-K1 variant; with DGAT-1, DGAT-2 and ACAT inhibitors

Row | Structure (SMILES) | outcome
1 | COc1ccc(-c2coc3cc(O[C@@H]4O[C@H](CO)[C@@H](O)[C@H](O)[C@H]4O)ccc3c2=O)cc1 | inactive
2 | CC(=O)O[C@H]1CC2C(COC(=O)CC(C)C)=CO[C@@H](OC(=O)CC(C)C)C2[C@@]12CO2 (some centres undefined) | inactive
3 | O=C(O)CC(O)(Cc1ccc(O)cc1)C(=O)O (centres undefined) | inactive
4 | C=CCc1cc(OC)c(OC(C)C(O)c2ccc(O)c(OC)c2)c(OC)c1 (centres undefined) | inactive
5 | Nc1ccccc1CCCCCCC(=O)O | inactive
6 | COc1cc(C(=O)/C(C)=C(\C)C(=O)c2ccc(O)c(OC)c2)ccc1O | inactive
7 | C=C(COC(=O)C(C)C)C1Oc2cc(C(C)=O)ccc2C1OC(=O)C(C)C (centres undefined) | inactive
8 | CC1(C)C=Cc2c(ccc3c2O[C@@H]2COc4cc5c(cc4[C@@]2(O)C3=O)OCO5)O1 | inactive
9 | CCCCCCCCCC(O)CC(CC(CC1CC=CC(=O)O1)OC(C)=O)OC(C)=O (centres undefined) | inactive
10 | CC(=O)OC/C(=C\COc1cc(=O)oc2cccc(C)c12)CCC=C(C)C | inactive
11 | O=C(/C=C/c1ccccc1)c1ccccc1O | inactive
12 | COC12CC3C(C(C)C1=CC(=O)O2)C(O)C(OC(=O)/C=C/c1ccccc1)C1(O)C(C)(C)CCCC31C (centres undefined) | inactive
13 | C/C=C/CCC1Cc2cc(O)c(CCCC)c(O)c2C(=O)O1 (centres undefined) | inactive
14 | COc1cc2oc(=O)ccc2cc1[C@H]1OC(=O)[C@]2(C)OC12 (some centres undefined) | inactive
15 | C=C1C=CC(C(C)C)CCC(=C)C(O)CC1 (centres undefined) | inactive
16 | COc1ccc(/C=C/C(=O)O)cc1 | inactive
17 | CCCC(O)C1OCC2=C1C(O)C1OC1C2O (centres undefined) | inactive
18 | CC1(C)C(=O)C=CC2(C)C1CC(O)C1(C)C3=CCC(c4ccoc4)C3(C)CCC21 (centres undefined) | inactive
19 | C=C1C(=O)O[C@@H]2C[C@H](C)[C@@]3(O)C=C(C(C)=O)C4(CC3C[C@H]12)C(=O)O[C@H]1C[C@@H](C)C(CCC(C)=O)=CC[C@H]14 (some centres undefined) | inactive
20 | C[C@@H]1C[C@@H](O)C2[C@@](C)(CO)CCC[C@]2(C)[C@@]1(O)CCc1ccoc1 (some centres undefined) | inactive

Row | Structure (SMILES) | outcome
21 | COC(=O)CCC(=O)OC[C@]1(C)CCC[C@@]2(C)C3CC[C@]4(C)C=CC3(CCC12)C4 (some centres undefined) | inactive
22 | C=C1C2=C(C(=O)N1OC)[C@H](O)[C@](C)(O)[C@H](CCCCC)O2 | inactive
23 | CC(CO)C1CCC2(C)CC3C(CO)CC(O)C3C(C)(O)CC=C12 (centres undefined) | inactive
24 | C=C1CCC2C(OC(=O)C2(O)COC(C)=O)C2C(=C)C(O)CC12 (centres undefined) | inactive
25 | CCC/C=C/C=C/C1C[C@@H](O)[C@@H](O)C(=O)[C@H]1CO (some centres undefined) | inactive
26 | O=C(/C=C/C=C/c1ccc2c(c1)OCO2)N1CCCCC1 | inactive
27 | CC1=CC2=C(C=O)C(=O)[C@](C)(O)[C@@H](O)C2=CO1 | inactive
28 | C[C@]12CC[C@@H]3c4ccc(O)cc4CC[C@H]3[C@@H]1CCC2=O | inactive
29 | C/C=C(/C)C(=O)O[C@H]1CC(C)=C[C@@H](O)[C@]2(C)[C@@H]1[C@](O)(C(C)C)C[C@H]2OC(=O)/C(C)=C\C | inactive
30 | COc1c(C)c2c(c(O)c1C/C=C(\C)CCCC(C)C(=O)O)C(=O)OC2 (centres undefined) | inactive
31 | CC(=O)CCCCCCCCNC(C)=O | inactive
32 | C/C=C/c1cc(O)c(C(=O)C(=O)CC)c(=O)o1 | inactive
33 | CC[C@H](C)C(=O)O[C@H]1C[C@@H](C)C=C2C=C[C@H](C)[C@H](CC[C@@H]3C[C@@H](O)CC(=O)O3)[C@H]21 | inactive
34 | C=C1C(=O)O[C@@H]2C3=C(C)CCC[C@]3(C)CC[C@@]12O | inactive
35 | COC(=O)C12OC1CCC1C3(C)CC(C4=CC(=O)OC4O)OC(=O)C3CCC12C (centres undefined) | inactive
36 | O=C1C(c2[nH]c3ccccc3c2O)=Nc2ccccc21 | inactive
37 | CCCCCCCC(=O)C(C)NC(=O)CCC(=O)O (centres undefined) | inactive
38 | C/C=C/C1C=CC(O)C(O)C1C(O)C(C)=O (centres undefined) | inactive
39 | OC1C(c2ccccc2)CCC(c2ccccc2)C1O (centres undefined) | inactive

Source: PubChem BioAssay AID1347383 (Zoeller Lab, School of Medicine, Boston University, 2020)
